Only some compounds are listed: those with a hit (about 7.3% of all), similar ones and a draw of the others.
AmpC inh detg: inhibitors of E. coli AmpC beta-lactamase with detergent. P00811. AmpC hydrolysis of nitrocefin, absorbance 480 nm, 0.01% Triton. Potency, µM (doses to about 114 µM), for inactives: at the highest dose activity change, negative = inhibition, hits mostly inhibitors. hit rate 0.041% among 370,000;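 note: potency is the fitted concentration of half-maximal effect; 0% = no-compound wells and -100% = no-enzyme wells; nearly all actives have a fitted effect of over 25% in size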
Target sequence (P00811 whole entry, looked up): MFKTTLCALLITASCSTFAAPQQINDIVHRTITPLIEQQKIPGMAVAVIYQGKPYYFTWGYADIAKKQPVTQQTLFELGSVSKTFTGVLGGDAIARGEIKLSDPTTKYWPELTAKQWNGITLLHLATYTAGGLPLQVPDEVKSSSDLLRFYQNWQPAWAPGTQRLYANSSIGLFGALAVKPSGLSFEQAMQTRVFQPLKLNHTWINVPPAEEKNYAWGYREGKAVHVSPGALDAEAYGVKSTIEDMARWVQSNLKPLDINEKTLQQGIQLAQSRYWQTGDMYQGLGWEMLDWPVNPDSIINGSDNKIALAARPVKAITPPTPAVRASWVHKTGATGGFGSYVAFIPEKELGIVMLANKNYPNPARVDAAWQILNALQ
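AmpC (5.3 nM in the dispensed reagent) in 20 mM phosphate pH 7.0 with 0.01% (detergent screen) or 0.0001% Triton X-100 was preincubated with compounds for 15 min at room temperature. Nitrocefin was then added from an 800 uM solution, and hydrolysis was followed at 480 nm.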
FMDV antiviral: antivirals against foot and mouth disease virus; hit rate 1.2% among 410,000; Potency, µM (series often up to 57.9 µM), for inactives: top-dose activity change, negative = inhibition, most hits filed as inhibitors; FMDV antiviral cell-based qHTS; calls by dose curve; tested in HEK293T cells; note: read-out not given here; potency is the fitted concentration of half-maximal effect; nearly all actives have a fitted effect of over 45% in size
HCV inhibitor: blocks hepatitis C virus; Huh7.5.1 HCVcc-Cre infection, luciferase reporter, 44 h; Potency, µM (highest dose often 41.8 µM), for inactives: at the highest dose activity change, negative = inhibition, most hits filed as inhibitors; hit rate 3.4% among 340,000; note: potency is the fitted concentration of half-maximal effect
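After 44 h co-culture of compound, cells and HCVcc-Cre (~0.5 moi), substrate is added for 15 min at room temperature and luciferase measured over 15 sec. Cells were seeded at 1,000/well and pre-cultured 4 h.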
HCMV inh: blocks human cytomegalovirus replication. hit rate 4.5% among 410,000. AID 1259415. activity change, negative = inhibition, % at 57.5 µM. HFF cells, HCMV-luciferase reporter, 72 h; hits give low values; in the data active = activity change below about -60%; inconclusive = no clear call, values can overlap the other calls; inactive = above about -39%
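Compounds were evaluated in HFFs infected with an HCMV luciferase reporter virus (MOI 1 PFU/cell). Luciferase in lysates collected 72 h post infection served as the replication measure.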
AmpC no deterg: blocks E. coli AmpC beta-lactamase in detergent-free assay | P00811 | AmpC nitrocefin hydrolysis, absorbance 480 nm, 0.0001% Triton | Potency, µM (doses to about 57.1 µM), for inactives: at the highest dose activity change, negative = inhibition, actives largely listed as inhibitors | hit rate 0.52% among 330,000 | AID 485341;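 note: potency is the fitted concentration of half-maximal effect; plate controls were no compound for no effect and no enzyme for full effect; nearly all actives have a fitted effect of over 20% in size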
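AmpC (5.3 nM in the dispensed reagent) in 20 mM phosphate pH 7.0 with 0.01% (detergent screen) or 0.0001% Triton X-100 was preincubated with compounds for 15 min at room temperature. Nitrocefin was then added from an 800 uM solution, and hydrolysis was followed at 480 nm.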
Active calls of the source: *; ? = inconclusive; / = no result given; [ ] = dose if it differs, or a comment. Unless noted, calls come from the whole dose curve; as a rule, active = well fitted curve in the direction sought with a large enough effect; inconclusive = small, poorly fitted or top-dose-only effect, or another doubt; inactive = no such curve, though single readings can be large; an effect the other way counts as inactive or inconclusive. Unless noted, % is set by controls: 0 for no effect and ±100 for the full control effect.

SMILES	AmpC inh detg	FMDV antiviral	HCV inhibitor	HCMV inh	AmpC no deterg
Cc1cc(NC(=O)CN(c2cccc(C)c2C)S(=O)(=O)c2ccccc2)ccc1Br	14%	?	/	-68*	/
O=[N+]([O-])c1ccccc1Oc1ccc(Cl)c2cccnc12	4%	-3%	?	-7	-3%
Cc1sc2ncnc(NCC(c3ccccc3)N(C)C)c2c1C (stereo not drawn)	-10%	?	?	-28	1%
CCOC(=O)N1CCC(NC(=O)C2CCCN(Cc3nc(-c4ccc(CC)cc4)oc3C)C2)CC1 (stereo not drawn)	?	?	2.5µM*	-87*	190%
CC(=O)Nc1ccc(C(C#N)c2ccccc2)cc1 (stereo not drawn)	5%	-2%	-14%	-23	-17%
Cc1c(C(=O)N2CCC(C)CC2)sc2ncnc(N(C)c3ccccc3)c12	?	?	?	-66*	10%
COc1ccc(/C=N/NC(=S)Nc2cc(S(=O)(=O)N3CCOCC3)ccc2N2CCOCC2)cc1O	-6%	?	10µM*	-30	36%
O=C(O)c1cccc2c1NC(C(=O)O)C1CC(Sc3ccccc3[N+](=O)[O-])C(Cl)C21 (stereo not drawn)	40µM*	-26%	-8%	6	-51%
N#C/C(=C/c1ccc(-c2ccc(S(N)(=O)=O)cc2)o1)C(=O)Nc1ccccc1	-10%	-24%	-27%	-18	16µM*
O=c1/c(=C/c2ccccn2)sc2nc3ccccc3n12	-12%	10µM*	0%	69	-12%
O=S(=O)(Nc1nc2ccccc2s1)c1ccc(Br)s1	?	/	32%	8	32µM*
Oc1ccc2c(c1)CCCC1(CCCO1)O2 (stereo not drawn)	/	/	/	0	/
COC(=O)CCS(=O)(=O)c1nc(-c2ccccc2)cc(C(F)(F)F)n1	?	16µM*	?	/	-16%
O=C(NCCN1CCOCC1)c1ccc2c(c1)N(Cc1ccc(F)cc1)C(=O)CS2	?	-14%	4%	10	45µM*
O=C(Nc1ccc(N2CCOCC2)cc1)c1cccc2c(Br)cccc12	3%	-11%	5%	-18	-6%
CCNc1oc(-c2cccc3ccccc23)nc1C#N	-1%	33%	?	21	/
CC(=O)C1=C(O)C(=O)N(c2ccc(Br)cn2)C1c1ccccc1[N+](=O)[O-] (stereo not drawn)	1%	-12%	4%	97	-23%
COc1cc(C)c(Br)cc1S(=O)(=O)NCc1ccncc1	-2%	23%	?	-76*	-1%[2.29 µM]
N=c1c2c(-c3ccccc3)c(-c3ccccc3)n(Cc3ccco3)c2ncn1CCCN1CCOCC1	?	-14%	7.1µM*	-98*	181%
O=[N+]([O-])c1c(NCCCO)cc(SCc2ccco2)c2nonc12	?	0%	?	50	-12%
O=C(Nc1nccs1)c1cc2sccc2n1Cc1ccc(F)cc1	-10%	20%	?	-17	22µM*
Cc1ccccc1C(=O)Nc1c2c(nn1C(C)(C)C)CS(=O)(=O)C2	-6%	-16%	14%	-11	-13%
C=C[C@H]1CN2CC[C@H]1C[C@H]2[C@H](OC(=O)OCC)c1ccnc2ccc(OC)cc12	/	-15%	/	/	/
CC(=O)c1ccc(F)c(-c2cc(C)cc3c2OC(CNC(=O)c2cccnc2)C3)c1 (stereo not drawn)	/	-3%	/	/	/
CN(C(=O)COc1ccccc1C(=O)NCCOc1ccccc1)c1ccccc1	-17%	8.9µM*	8.9µM*	-93*	36%
SMILES	AmpC inh detg	FMDV antiviral	HCV inhibitor	HCMV inh	AmpC no deterg
C=CCC[C@@H](Cc1ccc(F)cc1)C(=O)OC[C@@H]1CCCN1C(=O)[C@H](CC=C)CC(=O)N[C@H](CO)Cc1ccccc1	/	?	10µM*	42	202%
CCCCn1c(N)c(N(C)C(=O)C2CCCC2)c(=O)[nH]c1=O	1%	3%	7%	-4	-5%
NC(N)=NCc1cccc(I)c1	-12%	?	7.1µM*	-66*	-9%
C/C(N)=C(/C#N)C(=O)CSc1cc(Cl)ccc1Cl	-2%	-2%	14%	5	-19%
NC(=O)C1CCN(C(=O)c2ccccc2CCc2ccccc2)CC1	-16%	6%	10%	-11	9%
COc1ccccc1-c1ccc(C(=O)N(C)CC2COCCO2)c(N2CCN(c3ccccc3F)CC2)n1 (stereo not drawn)	/	-12%	/	/	/
Cn1ccc(NC(=O)CCl)n1	9%	?	?	-99*	-5%
O=C(c1cc(COc2cccc3cccnc23)on1)N1CCC[C@H]1CO	/	40%	/	36	/
CC(C)n1ncc2c(C(=O)NCc3cccnc3)cc(C3CC3)nc21	?	31%	7.9µM*	-10	0%
CC(=O)N1CCN(S(=O)(=O)c2cccc(C(=O)OCc3cccc(F)c3)c2)CC1	-4%	?	?	0	252%
CCc1ccc(NC(=O)CN2C(=O)C(c3ccc(C)cc3)=NC23CCCCC3)cc1	0%	-2%	/	?	/
CCC1=Nc2cc(C(=O)NC3CCCC3)ccc2Sc2ccc(Cl)cc21	13%	-23%	/	-71*	/
Cn1c(=O)oc2cc(S(=O)(=O)Nc3ccc4c(c3)OCCO4)ccc21	-1%	-20%	-5%	-91*	/
Cc1cc(-n2c(C)cc(C(=O)CSc3nncn3C)c2C)no1	/	15%	?	-24	-17%
Cc1ccc(S(=O)(=O)NCCC(=O)N2CCC(C(N)=O)CC2)cc1C	-15%	0%	16%	13	-3%
COc1cccc(C2CC(c3ccccc3C)n3nc(N)nc3N2)c1 (stereo not drawn)	?	-10%	19%	3	2.8µM*
CC(=O)c1ccc(N2CCC(c3cc(-c4ccc(Cl)cc4Cl)n[nH]3)CC2)c([N+](=O)[O-])c1	-1%	20µM*	11µM*	-60*	-39%
COc1ccc(-c2cc([C@H]3[C@@H]4C=CCC[C@@]4(C)C(=O)N3Cc3ccccc3)ccc2F)cc1OC	-7%	?	10µM*	21	145%
COc1ccc(/C=C/C(=O)c2ccc3c(c2)OCCO3)cc1[N+](=O)[O-]	?	?	32µM*	178	-26%
CCc1cccc(C)c1NC(=O)CSc1nc2ccccc2nc1N1CCOCC1	19%	?	/	12	/
Cc1ccc(NC(=O)c2cc(=O)c3ccccc3o2)cc1S(=O)(=O)N1CCCCC1	-3%	25µM*	?	-69*	-25%
CCN(C(=O)COC(=O)c1ccccc1SCC(=O)N1CCCC1)C1CCS(=O)(=O)C1 (stereo not drawn)	?	10%	6%	-40	-10%
Cc1cc2oc(=O)cc(CN3CCN(Cc4ccccc4)CC3)c2cc1O	-2%	-19%	11µM*	-9	-2%
O=C(NCCCN1CCOCC1)c1onc(CSc2ccccc2)c1C(=O)NCCCN1CCOCC1	/	-1%	2%	-68*	/

Compound activity deposited in PubChem BioAssay by National Center for Advancing Translational Sciences (NCATS).
